Measurements from PubChem BioAssay AID463187 (University of Pittsburgh Molecular Library Screening Center, 2010).
About 1,500 (0.68%) of roughly 220,000 compounds were called active. The full list was thinned out, with actives kept by preference. Values without a mark were called inactive.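 Rule for the calls: active = Hck-Nef kinase inhibition above about 50% (limit read from the data); inactive = inhibition below that limit.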

The compounds below were run against Tyrosine-protein kinase HCK (Homo sapiens) (UniProt P08631) (assay: Hck:Nef complex kinase activity blockers – biochemical, Z-Lyte FRET, 384-well, Hck-YEEI, primary screen (AID 463187;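 note: 0% = DMSO with Hck plus Nef and 100% = Hck alone without Nef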)). Settings: Recombinant Hck-YEEI plus Nef, Z-Lyte FRET kinase assay; at 20 µM; active compounds read high.
Sequence of Tyrosine-protein kinase HCK (Homo sapiens) (P08631 whole entry, looked up): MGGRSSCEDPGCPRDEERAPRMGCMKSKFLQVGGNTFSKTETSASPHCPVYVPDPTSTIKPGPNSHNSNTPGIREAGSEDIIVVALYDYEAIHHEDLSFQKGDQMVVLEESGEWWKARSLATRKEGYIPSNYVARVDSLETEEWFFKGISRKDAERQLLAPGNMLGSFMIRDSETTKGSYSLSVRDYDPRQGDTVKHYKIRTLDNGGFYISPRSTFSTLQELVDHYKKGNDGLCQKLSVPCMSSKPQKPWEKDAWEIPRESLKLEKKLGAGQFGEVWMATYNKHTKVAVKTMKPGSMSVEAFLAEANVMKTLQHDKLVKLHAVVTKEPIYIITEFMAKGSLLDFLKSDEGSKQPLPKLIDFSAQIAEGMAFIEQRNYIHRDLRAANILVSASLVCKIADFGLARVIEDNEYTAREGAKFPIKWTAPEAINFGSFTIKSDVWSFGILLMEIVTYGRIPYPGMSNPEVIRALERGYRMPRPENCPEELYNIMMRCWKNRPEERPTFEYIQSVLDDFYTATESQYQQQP
With `Cc1cc(C)c2c(n1)nn1c(N3CCOCC3)cc(C)nc21` the inhibition was 58.8% (active).
`Cn1cnnc1Sc1ccc(CN2CCN(C3CCCC3)C(CCO)C2)o1` (stereo not drawn) gave an inhibition of -5.92%.
For `Cc1nn(Cc2ccc(C(=O)N3N=C(C(F)F)CC3(O)C(F)F)cc2)c(C)c1[N+](=O)[O-]` (stereo not drawn), the inhibition was -2.69%.
`CN(C)C(=O)c1nc2ccc(Cl)cn2c1CN1CCN(c2ncccn2)CC1` was tested, and the inhibition was 16.5%.
For `COC(=O)C1=CN(C)C=C(C(=O)OC)C1c1ccc(Cl)cc1Cl`, the inhibition was 9.15%.
In the case of `Cc1ccc(CCC(=O)Nc2ncc(Cc3cc(Cl)ccc3Cl)s2)o1`, the inhibition was 6.19%.
`Cc1c(Nc2nc3ccccc3nc2NS(=O)(=O)c2cccs2)c(=O)n(-c2ccccc2)n1C` was tested, and the inhibition was -1.3%.
`O=C(COc1ccc([N+](=O)[O-])cc1)Nc1ccc(N2CCCC2)cc1` showed an inhibition of 1.04%.
`COc1ccc(N2CCN(c3ccc([N+](=O)[O-])cc3Cl)CC2)cc1` showed an inhibition of 9.48%.
Work on `COC(=O)CCCC1=CC2=CC(=O)C(C)(OC(=O)c3cccs3)C(=O)C2=CN1CC(C)C` (stereo not drawn) yielded an inhibition of 23.4%.
For `COc1ccc(N=Cc2c(O)[nH]c3ccccc23)cc1OC`, the inhibition was 53% (active).
In the case of `CC(C)(C)OC(=O)NCCCCCC(=O)N/N=C/c1coc2ccccc2c1=O`, the inhibition was 76.3% (active).
`O=C(NCC1CCCCC1)c1cc(S(=O)(=O)N2CCCCC2)ccc1N1CCOCC1` was tested, and the inhibition was 19.1%.
Work on `CC(=O)Nc1ccc(/C(C)=N/NC(=O)CN(c2ccccc2Br)S(C)(=O)=O)cc1` yielded an inhibition of 3.92%.
In the case of `COc1ccccc1N(C)S(=O)(=O)c1ccc(C(=O)NC2CCCCCC2)cc1`, the inhibition was 0.492%.
`Cc1ccc2nc(S(=O)(=O)O)[nH]c2c1` gave an inhibition of -5.86%.
For `O=C(COc1ccccc1F)NNC(=O)c1ccc(N2CCCCC2)c([N+](=O)[O-])c1`, the inhibition was 2.35%.
Compound `Cc1cc(N)n2nc(-c3ccc(C(C)(C)C)cc3)cc2n1` has an inhibition of 0.862%.
`CN(C)S(=O)(=O)c1cccc(-c2nn(-c3ccccc3)cc2/C=C2\SC(=S)N(CC(=O)O)C2=O)c1` was tested, and the inhibition was 56.2% (active).
`CCc1ccccc1N1CN(Cc2ccco2)CNC1=S` showed an inhibition of 3.91%.
Work on `CCN(CC)c1ccc2oc(=O)c(C)nc2c1` yielded an inhibition of -14.5%.
For `CC(C)(C)NC(=O)COC(=O)c1cc(Br)ccc1Cl`, the inhibition was -0.533%.
In the case of `Cc1ccc2cc(CCNC(=O)c3ccc4c(c3)OCO4)c(=O)[nH]c2c1`, the inhibition was 0.571%.
In the case of `O=C(Cc1ccccc1)Nc1cccc(C(=O)N/N=C/c2ccco2)c1`, the inhibition was 54.9% (active).
With `CCc1nnc(NC(=O)CSc2nc(SC)ns2)s1` the inhibition was 8.82%.
For `CCOC(=O)c1cc2c(=O)n3ccccc3nc2n(CC(C)C)c1=NC(=O)c1c(-c2c(F)cccc2Cl)noc1C`, the inhibition was 8.32%.
For `Cc1ccc(NC(=S)N2CCCC(c3ccccc3)=N2)cc1`, the inhibition was -10%.
`CCOc1ccc(CCNC(=O)C2=C(C)C(=O)OC23CCC(C)CC3)cc1OCC` (stereo not drawn) gave an inhibition of 25.3%.
For `COC(=O)C1=CN(Cc2ccc(OC)c(OC)c2)C=C(C(=O)OC)C1c1cccs1`, the inhibition was 79.3% (active).
`CCS(=O)(=O)c1ccc2c(c1)N(S(=O)(=O)c1ccccc1)CC(C(=O)O)O2` (stereo not drawn) showed an inhibition of 1.06%.
For `CCc1ccc(CNC(=O)C2CCCN(c3nc4ccccc4o3)C2)cc1` (stereo not drawn), the inhibition was -20.1%.
In the case of `Cc1cc(/C=N/Nc2ccc([N+](=O)[O-])cn2)c(C)n1-c1cccc(C(=O)O)c1`, the inhibition was 58.6% (active).
`O=C(/C=C/c1ccc(F)cc1)Nc1cccc(S(=O)(=O)Nc2cccc(C(F)(F)F)c2)c1` gave an inhibition of 2.87%.
`COc1ccccc1C(=O)Oc1ccc(N2C(=O)CCC2=O)cc1` was tested, and the inhibition was 1.47%.
In the case of `O=C(O)C1C2C=CC(O2)C1C(=O)NCCc1cccc(Cl)c1` (stereo not drawn), the inhibition was 15.6%.
Compound `CC(CNc1ccc([N+](=O)[O-])c2cccnc12)Nc1c([N+](=O)[O-])cc(C(F)(F)F)cc1[N+](=O)[O-]` (stereo not drawn) has an inhibition of -2.43%.
In the case of `Cc1ccc2nc(-c3ccncc3)cc(C(=O)Nc3ccc(OC(F)F)cc3)c2c1`, the inhibition was 53.4% (active).
Work on `COCC(C)NC(=O)COc1nncc2ccccc12` (stereo not drawn) yielded an inhibition of 21.5%.
In the case of `CS(=O)(=O)N(CC(O)Cn1c2ccccc2c2ccccc21)c1cccc2ccccc12` (stereo not drawn), the inhibition was 0.481%.
With `Cc1sc2c(c1C)c(=O)n(-c1ccccc1)c(=O)n2CC(=O)NCC1CCCO1` (stereo not drawn) the inhibition was -19.9%.
`Cc1c(-c2cccc(Cl)c2)nc2ccccc2c1C(=O)OCC(=O)N(C)C1CCS(=O)(=O)C1` (stereo not drawn) was tested, and the inhibition was -3.32%.
`Cc1onc(C(=O)NN)c1C(=O)N1CCN(C(c2ccccc2)c2ccccc2)CC1` gave an inhibition of 16.6%.
Work on `CCC1=NN2C(=N)/C(=C/c3cc(C)n(-c4ccccc4)c3C)C(=O)N=C2S1` yielded an inhibition of 15.3%.
With `N#Cc1c(-c2cccs2)nc(SCC(=O)c2ccc(Br)cc2)[nH]c1=O` the inhibition was 72.7% (active).
`COc1ccccc1C(=O)Nn1c(-c2cccs2)nc2ccccc2c1=O` showed an inhibition of 2.4%.
Work on `COc1ccccc1N=Cc1c(O)c2ccccc2oc1=O` yielded an inhibition of 0.48%.
In the case of `Cc1cc(C(=O)N/N=C/c2ccc(O)c([N+](=O)[O-])c2)c(C)n1-c1ccc(F)cc1`, the inhibition was 18.7%.
For `CCOc1ccc(-c2nc(N)ncc2-c2ccccc2OC)c(O)c1`, the inhibition was 75.3% (active).
For `CCOc1ccccc1NC(=O)c1cc(S(=O)(=O)N2CCC3(CC2)OCCO3)ccc1F`, the inhibition was 2.23%.
Compound `O=C(O)Cc1sc(-c2ccccc2)nc1-c1cccs1` has an inhibition of -10.1%.
`CCCC(=O)Nc1nc2ccc(NC(=O)c3c(F)c(F)c(OC)c(F)c3F)cc2s1` gave an inhibition of 13.4%.
For `CC1CN(S(=O)(=O)c2ccccc2)C(C)CN1S(=O)(=O)c1ccccc1` (stereo not drawn), the inhibition was 2.18%.
Compound `CSCC[C@H](NC(=O)CCCn1nnc2ccccc2c1=O)C(=O)O` has an inhibition of 4.6%.
`Cc1ccc(OCCCC(=O)NC(C)c2ccccc2)c(C)c1` (stereo not drawn) gave an inhibition of -1.04%.
`CCc1ccc(Nc2nnc(SCC(=O)c3ccc4c(c3)NC(=O)CO4)s2)cc1` was tested, and the inhibition was 105% (active).
In the case of `O=C(CCCCCNC(=O)c1ccccc1)N/N=C/c1ccccc1`, the inhibition was 9.24%.
`CCOc1ccc(C2c3[nH]c4ccccc4c3CCN2Cc2cccn2-c2ncccn2)cc1` (stereo not drawn) was tested, and the inhibition was 15.4%.
Work on `CCOc1cc(C2C(C(=O)OC)=CN(C3CCCC3)C=C2C(=O)OC)cc(Br)c1O` yielded an inhibition of 1.91%.
For `Cc1ccc(S(=O)(=O)c2c(N)n(C)c3nc4ccccc4nc23)cc1`, the inhibition was 52.7% (active).
`CCn1c(SCC(=O)Nc2ccc(S(=O)(=O)Nc3onc(C)c3C)cc2)nnc1-c1ccccc1` gave an inhibition of 0.636%.
For `O=C(N/N=C/c1ccco1)c1ccc(C(=O)N/N=C/c2ccco2)o1`, the inhibition was -0.711%.
In the case of `CCn1c(NC(=O)c2ccccc2)c(-c2cccs2)c(=O)c2ccccc21`, the inhibition was -2.03%.
With `COc1cccc(C(=O)c2cc3ccc(O)cc3oc2=O)c1` the inhibition was 63.1% (active).
For `COc1ccc(CCNCC(O)Cn2ccc3ccccc32)cc1OC` (stereo not drawn), the inhibition was 37.4%.
With `Cc1ccc2nc(-c3ccccc3)cc(C(=O)O)c2c1` the inhibition was 3.19%.
`NC(=O)C[C@@H]1NC(=O)CNC(=O)c2cc([N+](=O)[O-])cc(I)c2NCCC(C(N)=O)NC1=O` (stereo partly drawn) gave an inhibition of -7.95%.
For `COc1c(O)cc2oc(-c3ccc(O)c(O)c3)cc(=O)c2c1O`, the inhibition was 97.3% (active).
In the case of `Clc1ccc(-n2nnnc2CN2CCCCC2)cc1Cl`, the inhibition was 2.13%.
With `Cc1cnc(C(=O)N2CCCC(C(=O)c3ccc(C(F)(F)F)cc3)C2)cn1` (stereo not drawn) the inhibition was 17.7%.
With `COC(=O)COc1ccc2oc(=O)cc(C)c2c1` the inhibition was 1.26%.
In the case of `Clc1ccc2c(c1)C1=C(C(c3ccncc3)O2)C(c2ccc(Br)cc2)n2ncnc2N1` (stereo not drawn), the inhibition was 83.6% (active).
With `O=C(COC(=O)c1ccccc1NC(=O)c1ccco1)Nc1ccc2c(c1)OC(F)(F)O2` the inhibition was 5.95%.
`CCOC(=O)CSc1nc2ccc(C)cc2[nH]1` was tested, and the inhibition was 10.3%.
Work on `CC(C)NC(=O)/C(C#N)=C\c1ccc(N(C)C)c(Br)c1` yielded an inhibition of 7.25%.
Work on `COc1ccc(NC(=O)COc2ccc(C(=O)OCC(=O)N(C)C3CCS(=O)(=O)C3)cc2OC)cc1` (stereo not drawn) yielded an inhibition of -34.5%.
With `COc1ccc(/C=C2/C(=O)OCc3cc(OC)c(OC)cc32)c(OC)c1` the inhibition was 1.93%.
`CC(C)Cn1cnc2c1c(=O)n(CC(O)c1ccccc1)c(=O)n2CC(C)C` (stereo not drawn) was tested, and the inhibition was 1.05%.
`O=C(NCc1ccccc1)C1CCCN(S(=O)(=O)c2cccs2)C1` (stereo not drawn) gave an inhibition of -1.98%.
Work on `COc1ccc(C(=O)n2nc(-c3ccc(C)cc3)nc2N)cc1OC` yielded an inhibition of -1.4%.
`O=C(NNC(=O)c1ccc(Cl)cc1Cl)c1cccs1` showed an inhibition of 22.7%.
For `COc1cccc(C(=O)N2CCCC(CCC(=O)NCc3ccc(F)c(F)c3)C2)c1` (stereo not drawn), the inhibition was 18.6%.
For `COC(=O)CCCC1=CC2=CC(=O)C(C)(OC(=O)c3cccs3)C(=O)C2=CN1CC1CC1` (stereo not drawn), the inhibition was 10.7%.
Compound `O=C(NCc1cccs1)c1cc(-c2ccccn2)nc2ccc(Br)cc12` has an inhibition of -19.4%.
Compound `CC(C)n1c(CN2CCN(Cc3ccccc3)CC2)nc2ccccc21` has an inhibition of 5.34%.
Compound `CCOC(=O)COc1cc(OCC(=O)OCC)c2c(=O)cc(-c3ccccc3)oc2c1` has an inhibition of -0.0489%.
`CCCNC(=O)N1CCN(C(=O)NCCC)CC1` gave an inhibition of 0.793%.
`CC1=NN(/C(=N\c2nnc(C)s2)Nc2ccccc2)[C@H](c2ccc(C)cc2)S1` showed an inhibition of -3.06%.
`Cc1cc(C)nc(NNC2=CC(=O)CC(C)(C)C2)n1` gave an inhibition of 22.8%.
Work on `Nc1ccc(-c2nnc(-c3ccc(-c4ccccc4)cc3)o2)cc1` yielded an inhibition of 2.48%.
Compound `COC(=O)C1=C(C)Nc2ncnn2C1c1cccnc1` (stereo not drawn) has an inhibition of 0.821%.
In the case of `Cc1cccc(-[n+]2c(-c3cccc(Br)c3)[nH]c3nc4ccccc4nc32)c1`, the inhibition was 50.4% (active).
In the case of `CC(=O)Nc1ccc(OCCC[n+]2cccc(C(=O)[O-])c2)cc1`, the inhibition was 12%.
With `O=C(CSc1cccc2cccnc12)N/N=C/c1cccnc1` the inhibition was 51.3% (active).
